Pf apPOL inh – Pf-apPOL inhibitors, biochemical, fluorescence; Recombinant Pf-apPOL, molecular beacon fluorescence, 1.5 h; inhibition, % at 10 µM; actives 0.25% (n = 210,000)
mHTT CaM bind – mutant huntingtin-calmodulin interaction inhibitors – biochemical, AlphaScreen, primary screen; inhibition, % at 15 µM; actives 3.6% (n = 190,000); P42858; AlphaScreen His-mHTT/GST-CaM binding, luminescence; AID 1671202, 2021
Large screens that a line does not name were inactive. This excerpt belongs to a sample that is enriched for hits. No stated cut-off is given here; in the data, active means inhibition above about 50%; inactive means the rest.

O=[N+]([O-])c1cccc(CSc2ccc3nnc(-c4ccccn4)n3n2)c1	mHTT CaM bind 98
COc1ccc(-c2nc3ccc(N=Cc4cc5c(cc4[N+](=O)[O-])OCO5)cc3o2)cc1	none
O=S(=O)(NCc1ccco1)c1ccc2[nH]c3c(c2c1)CCCCC3	mHTT CaM bind 87
Cc1c(C2CCN(C(=O)c3n[nH]c4ccccc34)CC2)noc1N	none
CCN1CCN(c2ccc(C(=O)OC)cc2NC(=O)C2CCCCC2)CC1	none
Cc1cccc(C(=O)N2CCC(=O)N([C@H](COCc3ccc(Cl)cc3)Cc3ccccc3)CC2)c1	mHTT CaM bind 99.0
COc1cccc(NC(=O)C2CC(=O)N(CCc3c[nH]c4ccc(Cl)cc34)C2)c1 (stereo not given)	none
Cc1ccc2c(Cl)c(C(=O)NCc3ccccc3)sc2c1	none
O=C(Nc1ccc2c(c1)OCO2)C1CN(S(=O)(=O)C2CC2)CC12CCCCC2 (stereo not given)	mHTT CaM bind 73
COc1nn(C)cc1C(=O)Nc1nnc(C2CC(=O)N(c3ccccc3)C2)o1 (stereo not given)	mHTT CaM bind 54
O=C(Nc1ccc(N2CCOCC2)c(Cl)c1)c1ccccc1	none
CC(C)C1C(=O)N(Cc2cn(CCC3OCCO3)nn2)CCS(=O)(=O)N1Cc1ccc(-c2ccccc2)cc1 (stereo not given)	none
Cc1ccccc1C(=O)Nc1nnc(C2CC(=O)N(c3ccccc3)C2)o1 (stereo not given)	none
CC(C)c1ccc(OCC(O)CN2CCCCC2)cc1 (stereo not given)	none
COc1ccccc1N1CCN(C(=O)c2ccccc2F)CC1	none
CC(NC(=O)c1ccc2c3c(onc13)-c1ccccc1C2=O)c1ccccc1 (stereo not given)	none
COc1ccccc1C(=O)Oc1ccc2c(c1)OC(=Cc1ccc(OC)c(OC)c1OC)C2=O	none
CC(C)c1ccc(/C=C2\Sc3ccccc3C2=O)cc1[N+](=O)[O-]	none
COc1ccc(Cl)cc1NC(=O)Nc1ccc2nc(C)cc(OC)c2c1	Pf apPOL inh 85, mHTT CaM bind 97
CCOC(=O)C1Oc2ccccc2C(C(=O)OC)=C1C(=O)OC (stereo not given)	none
O=C(Nc1nc2ccccc2s1)C1CC(=O)N(CCc2c[nH]c3ccc(Cl)cc23)C1 (stereo not given)	mHTT CaM bind 100
COc1ccc(C(C#N)N2N=C(c3ccccc3)CC2c2ccccc2)cc1OC (stereo not given)	mHTT CaM bind 79.0
Cc1ccc(OCc2nnc(SCC(=O)NCc3ccccc3)o2)cc1	none
COc1ccc(Cl)cc1NC(=O)C1CC(=O)N(CCc2c[nH]c3ccc(C)cc23)C1 (stereo not given)	mHTT CaM bind 75
CC(=O)n1c2c(c3ccccc31)OC(N)=C(C#N)C2c1ccc(C(C)C)cc1 (stereo not given)	mHTT CaM bind 50
CCOCCOC(=O)c1cc2cc([N+](=O)[O-])ccc2oc1=O	none
CCOc1ccccc1C(=O)N1CCc2cc(OC)c(OC)cc2C1COc1ccc(OC)cc1 (stereo not given)	none
CC(C)(C)N1C(=O)NC2C1NC(=O)N2C(C)(C)C (stereo not given)	none
CC(=O)NC1=C(N2CCN(c3ccccc3)CC2)C(=O)c2ccccc2C1=O	none
CC1C(=O)N(Cc2cn(CCC3OCCCO3)nn2)CCS(=O)(=O)N1Cc1ccc(-c2ccc(F)nc2)cc1 (stereo not given)	none
O=C(NCc1cccc(F)c1)c1cn2c(n1)CCCC2	none
O=C(CCc1conc1-c1ccccc1)NC1CCCCCC1	none
O=S(=O)(Nc1cccc(O)c1)c1ccc(Cl)cc1	none
COc1cc(-c2c(C#N)c(N)n3c(nc4ccccc43)c2C#N)ccc1OCC#N	mHTT CaM bind 69
COC(=O)C1=C(Nc2ccc(O)cc2)CSC1	none (no result: mHTT CaM bind)
CC(=Cc1ccccc1)C=C1SC(=S)N(C2CC(=O)N(CCCCCC(=O)O)C2=O)C1=O (stereo not given)	mHTT CaM bind 53
COc1ccc(Br)cc1C=C1Oc2c(ccc(O)c2CN2CCN(CCO)CC2)C1=O	none
CCSc1ccccc1C(=O)Nc1nnc(-c2ccsc2)o1	mHTT CaM bind 84
Cc1cc(C)cc(N2C=C(C#N)S(=O)(=O)c3ccc(C)cc32)c1	none
CCC(C)Nc1ncnc2c1cnn2-c1ccc(OC)cc1 (stereo not given)	none
CC(=O)N1c2c(cc(Br)cc2S(=O)(=O)Nc2ccc(C(F)(F)F)cc2)CC1C (stereo not given)	mHTT CaM bind 91.0
CC(C)C(=O)N(C)CC(=O)N1N=C(c2ccc(F)cc2)CC1c1ccccc1 (stereo not given)	none
Cc1ccc(S(=O)(=O)Nc2ccccc2-c2nc3ccccc3c(=O)o2)cc1	none
COc1ccc(C(O)(C#Cc2ccccc2)c2ccccc2)cc1 (stereo not given)	mHTT CaM bind 60
Cc1cc(/C=C2\SC(=O)NC2=O)c(C)n1-c1ccc(I)cc1	none
COc1ccc(-c2nnc(NC(=O)c3cccs3)o2)cc1	mHTT CaM bind 66
O=C(c1c[nH]c2ccccc12)N1CCC2(CC1)NC(=O)N(Cc1ccc(Cl)cc1)C2=O	mHTT CaM bind 90

Bioassay records from PubChem BioAssay.
